Assay results taken from the supplement of paper PMC8728848.
The sample as a whole holds a higher share of the strongest signals than the screen did.

Columns and labels:
Assay in all cases: glycan array binding signal (z-score within array); higher = stronger binding
Details in all cases: glycan notation: IUPAC condensed, linker removed
[1] = target: Gal(b1-4)GlcNAc(b1-3)[Gal(b1-4)GlcNAc(b1-6)]Gal(b1-4)GlcNAc
How it was run: (§1)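 The binding signal is a Z-score computed within each array. Data were drawn from 3228 arrays in the Consortium for Functional Glycomics database, restricted to those with a known protein sequence. Scores were averaged over arrays of the same protein sequence at different concentrations or buffers, and over linkers, and negative values can be taken as non-binding.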

[2] = target: Gal3S(b1-4)[Fuc(a1-3)]Glc6S
How it was run: as §1

[3] = target: GalNAc(b1-4)GlcNAc(b1-2)Man(a1-3)[GalNAc(b1-4)GlcNAc(b1-2)Man(a1-6)]Man(b1-4)GlcNAc(b1-4)GlcNAc
How it was run: as §1

[4] = target: GlcNAc(a1-4)Gal(b1-4)GlcNAc
How it was run: as §1

[5] = target: GlcNAc(b1-2)[GlcNAc(b1-4)]Man(a1-3)[GlcNAc(b1-2)Man(a1-6)]Man(b1-4)GlcNAc(b1-4)GlcNAc
How it was run: as §1

[6] = target: GlcNAc(b1-3)Gal(b1-4)GlcNAc(b1-3)Gal(b1-4)GlcNAc(b1-3)Gal(b1-4)GlcNAc(b1-3)Gal(b1-4)GlcNAc(b1-2)[GlcNAc(b1-3)Gal(b1-4)GlcNAc(b1-3)Gal(b1-4)GlcNAc(b1-3)Gal(b1-4)GlcNAc(b1-3)Gal(b1-4)GlcNAc(b1-6)]Man(a1-6)[GlcNAc(b1-3)Gal(b1-4)GlcNAc(b1-3)Gal(b1-4)GlcNAc(b1-3)Gal(b1-4)GlcNAc(b1-3)Gal(b1-4)GlcNAc(b1-2)Man(a1-3)]Man(b1-4)GlcNAc(b1-4)[Fuc(a1-6)]GlcNAc
How it was run: as §1

[7] = target: GlcNAc(b1-3)GalNAc
How it was run: as §1

[8] = target: GlcNAc(b1-3)[GlcNAc(b1-4)][GlcNAc(b1-6)]GlcNAc
How it was run: as §1

[9] = target: GlcNAc(b1-3)[GlcNAc(b1-6)]GalNAc
How it was run: as §1

[10] = target: Kdn(a2-3)Gal(b1-4)Glc
How it was run: as §1

[11] = target: MurNAc(b1-4)GlcNAc
How it was run: as §1

[12] = target: Neu5Ac(a2-3)Gal(b1-3)GalNAc
How it was run: as §1

[13] = target: Neu5Ac(a2-3)Gal(b1-3)GalNAc(b1-4)[Neu5Ac(a2-3)]Gal(b1-4)Glc
How it was run: as §1

[14] = target: Neu5Ac(a2-3)Gal(b1-3)GlcNAc(b1-2)Man(a1-3)[Neu5Ac(a2-3)Gal(b1-3)GlcNAc(b1-2)Man(a1-6)]Man(b1-4)GlcNAc(b1-4)GlcNAc
How it was run: as §1

[15] = target: Neu5Ac(a2-3)Gal(b1-3)GlcNAc(b1-2)[Neu5Ac(a2-3)Gal(b1-3)GlcNAc(b1-4)]Man(a1-6)[Neu5Ac(a2-3)Gal(b1-3)GlcNAc(b1-2)Man(a1-3)]Man(b1-4)GlcNAc(b1-4)GlcNAc
How it was run: as §1

[16] = target: Neu5Ac(a2-3)Gal(b1-3)GlcNAc6S
How it was run: as §1

[17] = target: Neu5Ac(a2-3)Gal(b1-3)[Fuc(a1-4)]GlcNAc
How it was run: as §1

[18] = target: Neu5Ac(a2-3)Gal(b1-3)[Fuc(a1-4)]GlcNAc(b1-3)Gal(b1-4)[Fuc(a1-3)]GlcNAc
How it was run: as §1

[19] = target: Neu5Ac(a2-3)Gal(b1-4)GlcNAc(b1-3)Gal(b1-4)GlcNAc(b1-3)Gal(b1-4)GlcNAc(b1-2)Man(a1-3)[Neu5Ac(a2-3)Gal(b1-4)GlcNAc(b1-3)Gal(b1-4)GlcNAc(b1-3)Gal(b1-4)GlcNAc(b1-2)Man(a1-6)]GalNAc
How it was run: as §1

[20] = target: Neu5Ac(a2-3)Gal(b1-4)GlcNAc(b1-6)[Neu5Ac(a2-3)Gal(b1-3)]GalNAc
How it was run: as §1

[21] = target: Neu5Ac(a2-6)Gal(b1-4)GlcNAc(b1-2)Man
How it was run: as §1

[22] = target: Neu5Ac(a2-6)Gal(b1-4)GlcNAc(b1-2)Man(a1-3)[Neu5Ac(a2-6)Gal(b1-4)GlcNAc(b1-2)Man(a1-6)]Man(b1-4)GlcNAc(b1-4)[Fuc(a1-6)]GlcNAc
How it was run: as §1

[23] = target: Neu5Ac(a2-6)GlcNAc(b1-4)GlcNAc
How it was run: as §1

[24] = target: Neu5Ac(a2-8)Neu5Ac(a2-8)Neu5Ac
How it was run: as §1

[25] = target: Neu5Ac9Ac(a2-3)Gal(b1-3)GlcNAc
How it was run: as §1

B1: rCnSL-proB (Clitocybe nebularis) (protein)
chain: PTFSPIFALLAFLPFGTLASLLPQTQLVFRINPNLPGPNDVFVGYRGTNNVVGAIYERDGIKDTPMNNGADAELGPGSYITDDLFTAQIFASGSAGNNPGTTATVCKIYADGVQWRGAPKGYLPVLYFGNGQAAEQTRQTYLQGLDIPGTAIRFANLAKTPNQGPTAPRQMVVPSGGLQTLLKASCFPANHAALPQVLSYFNVRAALPPGWNIRTGPEFPNWTN
- glycan array binding signal (z-score) [1]: -0.283
- glycan array binding signal (z-score) [2]: 0.549
- glycan array binding signal (z-score) [3]: 3.38
- glycan array binding signal (z-score) [4]: -0.308
- glycan array binding signal (z-score) [5]: -0.133
- glycan array binding signal (z-score) [6]: 0.742
- glycan array binding signal (z-score) [7]: -0.757
- glycan array binding signal (z-score) [8]: -0.62
- glycan array binding signal (z-score) [9]: -0.668
- glycan array binding signal (z-score) [10]: -1.27
- glycan array binding signal (z-score) [11]: -0.477
- glycan array binding signal (z-score) [12]: -0.437
- glycan array binding signal (z-score) [13]: -0.343
- glycan array binding signal (z-score) [14]: 3.69
- glycan array binding signal (z-score) [15]: 0.146
- glycan array binding signal (z-score) [16]: 0.395
- glycan array binding signal (z-score) [17]: -0.555
- glycan array binding signal (z-score) [18]: 0.025
- glycan array binding signal (z-score) [19]: 4.43
- glycan array binding signal (z-score) [20]: -0.239
- glycan array binding signal (z-score) [21]: 0.328
- glycan array binding signal (z-score) [22]: 0.037
- glycan array binding signal (z-score) [23]: -0.255
- glycan array binding signal (z-score) [24]: -0.203
- glycan array binding signal (z-score) [25]: -0.873
